PubChem BioAssay (EPA / NIEHS)
Results filed as inconclusive are left out. The source made the active and inactive calls. Rule for the calls: active = hit-call score of the fitted dose curve at least 0.9, where 1 is the maximum; inconclusive = response in the unintended direction; inactive = score below 0.9.

What was measured:
[1] = molecular target: Estrogen receptor (Homo sapiens) (UniProt P03372); assay: OT_ER_ERaERa_1440: Odyssey Thera (OT) 24-hour HEK293T Protein-Complementation Assay for Estrogen Receptor-alpha/-alpha Homodimer (AID 2283349);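 note: hits raise fluorescence above DMSO for agonists and antagonists alike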
Method in brief: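 Stably transfected HEK293T; ERα LBD homodimer PCA. 24 h dosing, fluorescence intensity read, gain-of-signal vs DMSO.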

[2] = molecular target: Estrogen receptor (Homo sapiens) (UniProt P03372); assay: OT_ER_ERaERa_0480: Odyssey Thera (OT) 8-hour HEK293T Protein-Complementation Assay for Estrogen Receptor-alpha/-alpha Homodimer (AID 2283351);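 note: rise in fluorescence from reassembled reporter fragments on ERα LBD homodimer in nucleus or whole cell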
Method in brief: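 Cells were treated for 8 hours, then imaged on a laser scanning plate cytometer. Complementation of reporter fragments fused to the human ERα ligand-binding domain (residues 310-547) in HEK293T gave fluorescence, and gain of signal over vehicle was fitted.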

[3] = molecular target: Androgen Receptor/SRC-1 Co-activator, AR (gene 367) (UniProt P10275); assay: OT_AR_ARSRC1_0960: Odyssey Thera (OT) 16-hour HEK293T Protein-Complementation Assay for Androgen Receptor/SRC-1 Co-activator (AID 2283353);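 note: actives raise the signal above DMSO so potency reflects increased AR and SRC-1 complex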
Method in brief: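 Stable HEK293T line carries AR and SRC-1 each linked to a Venus fragment; chemicals are applied for 16 h, cells imaged at two wavelengths, and the 488 nm nucleus/cytoplasm ratio is taken as the signal, rising relative to DMSO.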

[4] = molecular target: Androgen Receptor/SRC-1 Co-activator, AR (gene 367) (UniProt P10275); assay: OT_AR_ARSRC1_0480: Odyssey Thera (OT) 8-hour HEK293T Protein-Complementation Assay for Androgen Receptor/SRC-1 Co-activator (AID 2283354);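 note: hits raise the complementation signal above DMSO so AC50 marks enhancers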
Method in brief: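 After 8 h dosing, stably expressing HEK293T cells with split-Venus AR/SRC-1 fusions were imaged (488, 635nm). The 488nm N/C ratio per image gave the endpoint, analysed in the positive direction against DMSO.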

[5] = molecular target: Estrogen receptor (Homo sapiens) + Estrogen receptor beta (Homo sapiens) (UniProt P03372+Q92731); assay: OT_ER_ERaERb_0480: Odyssey Thera (OT) 8-hour HEK293T Protein-Complementation Assay for Estrogen Receptor-alpha/-beta Heterodimer (AID 2283352)
Method in brief: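 HEK293T cells expressing ER-alpha/ER-beta LBD fusions to complementary reporter fragments were dosed with compound for 8 hours. Heterodimer formation was read as increased nuclear (agonist) or nuclear plus cytoplasmic (antagonist) mean fluorescence intensity versus DMSO vehicle.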

Measured: outcome

Sequence of Estrogen receptor (Homo sapiens) (P03372 whole entry, looked up, the tested form may be a part): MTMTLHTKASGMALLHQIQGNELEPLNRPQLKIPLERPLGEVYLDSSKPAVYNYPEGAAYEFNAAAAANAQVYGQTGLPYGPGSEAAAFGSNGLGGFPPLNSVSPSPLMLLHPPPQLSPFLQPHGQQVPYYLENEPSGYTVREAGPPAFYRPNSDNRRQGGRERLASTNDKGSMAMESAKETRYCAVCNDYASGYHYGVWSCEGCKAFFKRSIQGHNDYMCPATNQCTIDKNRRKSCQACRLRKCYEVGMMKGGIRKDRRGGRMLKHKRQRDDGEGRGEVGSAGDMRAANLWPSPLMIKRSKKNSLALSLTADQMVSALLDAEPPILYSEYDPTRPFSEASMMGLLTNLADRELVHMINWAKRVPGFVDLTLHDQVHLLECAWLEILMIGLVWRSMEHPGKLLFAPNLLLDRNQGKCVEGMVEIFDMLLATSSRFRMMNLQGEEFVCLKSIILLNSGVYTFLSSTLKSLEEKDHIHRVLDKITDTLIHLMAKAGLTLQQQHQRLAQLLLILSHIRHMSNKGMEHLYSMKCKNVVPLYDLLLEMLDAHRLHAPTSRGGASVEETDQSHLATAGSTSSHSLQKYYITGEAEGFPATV
Sequence of Estrogen receptor (Homo sapiens) + Estrogen receptor beta (Homo sapiens) (P03372 whole entry, looked up, the tested form may be a part): as above
Sequence of Estrogen receptor (Homo sapiens) + Estrogen receptor beta (Homo sapiens) (Q92731 whole entry, looked up, the tested form may be a part): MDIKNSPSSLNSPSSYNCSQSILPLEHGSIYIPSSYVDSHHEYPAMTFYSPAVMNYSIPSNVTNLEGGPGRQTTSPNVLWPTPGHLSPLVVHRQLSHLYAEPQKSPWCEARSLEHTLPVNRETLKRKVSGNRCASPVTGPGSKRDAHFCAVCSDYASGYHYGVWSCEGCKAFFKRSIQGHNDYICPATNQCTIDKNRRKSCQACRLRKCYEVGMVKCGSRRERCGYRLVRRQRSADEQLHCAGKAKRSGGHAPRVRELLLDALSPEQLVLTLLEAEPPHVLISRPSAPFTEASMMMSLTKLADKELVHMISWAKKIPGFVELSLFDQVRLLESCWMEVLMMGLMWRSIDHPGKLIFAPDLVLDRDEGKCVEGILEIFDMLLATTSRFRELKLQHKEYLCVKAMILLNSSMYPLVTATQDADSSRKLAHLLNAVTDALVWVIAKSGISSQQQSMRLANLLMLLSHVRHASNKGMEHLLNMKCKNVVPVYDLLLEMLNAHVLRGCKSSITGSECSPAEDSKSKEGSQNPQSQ
Sequence of Androgen Receptor/SRC-1 Co-activator, AR (gene 367) (P10275 whole entry, looked up, the tested form may be a part): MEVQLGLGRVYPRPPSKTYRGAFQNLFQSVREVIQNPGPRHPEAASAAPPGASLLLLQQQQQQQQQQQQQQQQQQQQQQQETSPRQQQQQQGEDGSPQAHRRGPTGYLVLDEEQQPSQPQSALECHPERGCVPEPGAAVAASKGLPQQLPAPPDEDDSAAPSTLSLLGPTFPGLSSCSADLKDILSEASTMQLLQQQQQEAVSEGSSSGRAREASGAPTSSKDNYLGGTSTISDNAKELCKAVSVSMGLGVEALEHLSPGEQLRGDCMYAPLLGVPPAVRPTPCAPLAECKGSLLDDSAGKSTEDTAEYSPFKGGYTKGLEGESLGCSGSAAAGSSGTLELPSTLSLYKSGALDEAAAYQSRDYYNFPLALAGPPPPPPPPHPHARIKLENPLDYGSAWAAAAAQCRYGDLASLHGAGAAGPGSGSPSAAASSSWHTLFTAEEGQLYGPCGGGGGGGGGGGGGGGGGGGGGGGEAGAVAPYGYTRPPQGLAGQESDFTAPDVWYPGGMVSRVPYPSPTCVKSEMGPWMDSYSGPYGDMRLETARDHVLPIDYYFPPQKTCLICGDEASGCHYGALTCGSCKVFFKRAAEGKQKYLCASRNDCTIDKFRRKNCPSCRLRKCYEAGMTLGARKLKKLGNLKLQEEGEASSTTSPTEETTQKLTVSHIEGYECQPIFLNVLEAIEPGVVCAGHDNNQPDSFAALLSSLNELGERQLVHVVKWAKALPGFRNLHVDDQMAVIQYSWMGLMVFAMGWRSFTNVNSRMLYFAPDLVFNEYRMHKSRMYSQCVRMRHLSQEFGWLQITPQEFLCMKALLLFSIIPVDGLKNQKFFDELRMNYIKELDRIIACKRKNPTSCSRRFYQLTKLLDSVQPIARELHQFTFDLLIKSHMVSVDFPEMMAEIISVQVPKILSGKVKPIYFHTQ

COC(=O)c1cccc(C(=O)OC)c1
not listed: [5]
inactive: all other assays above

CCCCCCCCCCCCS
inactive: [1] | [5]

CCCO
inactive: [1] | [2] | [5]

O=S(=O)(O)c1cc(S(=O)(=O)O)c2c(N=Nc3ccccc3)c(O)ccc2c1
inactive: [1] | [2] | [5]
